# Compound activity: PubChem BioAssay, National Center for Advancing Translational Sciences (NCATS)
# Shiga toxin inh – Shiga toxin inhibition. hit rate 9.2% among 290,000. inhibition, % at 38.7 µM. Vero cells, Shiga toxin protein synthesis inhibition reporter; in the data active = inhibition mostly above about 28%, no sharp cut-off; inactive = mostly below about 43%; note: 0% is about no effect
# Pf growth 48h – inhibits P. falciparum growth in the first generation, 48 h | Potency, µM (titrated, usually from 28.7 µM), without a hit: at the highest dose activity change, negative = inhibition, usual class: inhibitors | P. falciparum luciferase growth in erythrocytes, 48 h | AID 504832 | hit rate 5.9% among 310,000; note: potency is the fitted concentration of half-maximal effect; % is set by controls: 0 for no effect and ±100 for the full control effect
#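 Firefly luciferase activity from engineered P. falciparum reports growth; inhibitors lower the luminescent signal. Cultures contained 2% hematocrit erythrocytes at 0.1% final parasitemia.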
# Cycloheximide cs – counter-screen for Shiga toxin inhibitors: cycloheximide protein synthesis inhibition; cell reporter, cycloheximide protein synthesis inhibition counterscreen; max response, %; hit rate 12% among 300,000; AID 2314; in the data active = max response mostly above about 13%, no sharp cut-off; inactive = mostly below about 14%; note: read at 38.3 µM for the half of the compounds with a filed dose; 0% is about no effect
# Pf growth 96h – inhibits malaria parasite growth, 96 h | P. falciparum luciferase reporter growth, 96 h | Potency, µM (top dose mostly 28.7 µM), without a hit: at the highest dose activity change, negative = inhibition, most hits filed as inhibitors | hit rate 6.9% among 320,000 | AID 504834; note: potency is the fitted concentration of half-maximal effect; % is set by controls: 0 for no effect and ±100 for the full control effect
#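 P. falciparum expressing integrated firefly luciferase, in erythrocytes at 2% hematocrit, 0.05% parasitemia, incubated with compounds 96 h at 37 C, 5% CO2. Growth inhibition read as loss of luminescence; two-generation exposure targets delayed-death apicoplast inhibitors.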
# Active calls of the source: *; ? = inconclusive; · = not tested or not shown; [ ] = remark or other dose. In the library only some 21% were active in any assay of this set; here they are far more common. Unless noted, calls come from the whole dose curve; as a rule, active = well fitted inhibition curve with a large enough effect; inconclusive = small, poorly fitted or top-dose-only effect, or another doubt; inactive = no such curve, though single readings can be large or run the other way.
SMILES,Shiga toxin inh,Pf growth 48h,Cycloheximide cs,Pf growth 96h
Cc1cccc(C)c1Nc1nnc(SCc2cn3cccc(C)c3n2)s1,-29,?,-1,10µM*
COc1ccc(S(=O)(=O)N2CCC(Cc3ccccc3)CC2)cc1C(N)=O,-4,19%,-2,?
c1ccc2[nH]c(SCc3ccc(-c4nnco4)cc3)nc2c1,89*,105%,18*,?
NS(=O)(=O)c1cccc(NC(=O)C(Cc2ccccc2)NC(=O)c2ccccc2)c1 (stereo not given),13,20%,-2,-6%
CCc1ccc(N(C(=O)c2csnn2)C(C(=O)NC(C)(C)CC)c2ccccn2)cc1 (stereo not given),-13,-16%,9,0%
Cc1ccc(NC2CCCN(C(=O)c3cn4cccc(C)c4n3)C2)cc1C (stereo not given),-8,8%,-2,4.1µM*
COc1cnc(-c2ccccn2)nc1Oc1ccc(F)cc1F,40,10µM*,33*,10µM*
CC(=O)NCC(=O)NC1CCCc2c1cnn2-c1ccc(C(C)(C)C)cc1 (stereo not given),-10,4%,-1,?
Cc1ccccc1OCC(=O)Nc1nnc(C2CCCCC2)s1,24,30%,-1,32%
COc1cc(O)c(C(CC(=O)N2CCCC(C)C2)c2cc(OC)c(OC)c(OC)c2)c(OC)c1 (stereo not given),3,?,5,?
COc1ccccc1OCC(=O)Nc1nnc(-c2ccco2)s1,35,-16%,47*,0%
Cc1ccc(CNc2ncnc3cc(Cl)ccc23)o1,-17,·,-2,?
Cc1cccc(C(=O)N/N=C2/SCC(=O)N2Cc2ccccc2)c1,43,0%,-2,?
CC1=C(C(=O)Nc2ccccn2)C(c2ccc(N(C)C)cc2)n2ncnc2N1 (stereo not given),98,40%,12,2%
O=C1/C(=C/c2ccccc2)CCCc2ccccc21,96*,7%,63*,26%
C/C=C(/C)C(=O)O[C@H]1C[C@@]2(C)O[C@H]2[C@@H](OC(C)=O)C2(C)CC[C@@](O)(C(C)C)C12 (stereo not given in full),-12,·,-8,·
O=C(CSc1ncnc2c1cnn2-c1ccccc1)Nc1ccccc1,-6,27%,-3,-4%
NNc1nc2sc3c(c2c(=O)n1Cc1ccccc1)CCC3,32,4%,12,15%
CCOC(=O)NC(=O)CSc1nc(C)cc(C)c1C#N,17,148%,22,9.3µM*
Cn1cnc2c1c(=O)n(Cc1ccc(Cl)cc1Cl)c(=O)n2C,·,-6%,-4,9.3µM*
COC(=O)CSc1nc2ccccc2o1,15,-8%,-3,-12%
COc1cccc(NC(=O)CNC(=O)c2ccccc2)c1,77*,62%,27*,-1%
CCCNC(=O)C(Cc1ccc(Cl)cc1)NC(=O)c1ccc(C#N)cc1 (stereo not given),·,?,·,0%
COc1ccccc1C(=O)NC(=O)Nc1cccc(Cl)c1,130*,63%,49*,?
COC(=O)c1ccc2c(CCO)c[nH]c2c1,37*,141%,25*,31%
SMILES,Shiga toxin inh,Pf growth 48h,Cycloheximide cs,Pf growth 96h
CCc1ccccc1NS(=O)(=O)c1ccc2c(c1)NC(=O)CC(=O)N2,-2,-5%,-1,8%
CCOc1ccccc1N(CC(=O)Nc1ccc2c(c1)OCO2)S(C)(=O)=O,-1,4%,-4,-3%
CN1C(=CC=C2C=C(I)C(=O)C(I)=C2)C(C)(C)c2ccccc21,12,3.3µM*,-3,2.1µM*
Cn1nc(C(=O)NCc2ccccc2CN2CCCC2)c2ccccc2c1=O,·,?,·,15µM*
COc1cc2nc(CN3CCOCC3)n(CC(=O)NCC(F)(F)F)c(=O)c2cc1OC,4,19%,-3,0%
O=c1[nH]c(N/N=C/c2ccccc2)nc2ccccc12,72*,-3%,43*,2%
CCSc1nc(-c2ccc(OC)cc2)n(-c2nc3ccccc3s2)n1,12,?,17*,-19%
CC1=C(C#N)C(c2cccnc2)C2=C(N1)c1ccccc1C2=O (stereo not given),-18,0%,5,1%
C/C(CC(=O)Nc1ccc2c(c1)OCCO2)=N\NC(=O)COc1ccc(Cl)c(C)c1,-3,28%,10,17%
COc1ccc(CSc2ncnc3sccc23)cc1F,55*,2%,12,5%
CCOC(=O)CCSc1nc(C)c2cc(C)ccc2n1,75*,·,30*,138%
Cc1ccc(NC(=O)c2ccc(N/N=C/c3cccc(O)c3)c([N+](=O)[O-])c2)cc1,20,?,0,5.2µM*
O=C1/C(=C\c2ccc([N+](=O)[O-])cc2)CCc2ccccc21,9,29%,26*,150%
COc1ccccc1CCNC(=O)c1cc(C2CC2)nc2c1cnn2C(C)C,·,?,·,10µM*
Cc1ccc(NCc2n[nH]c(=S)n2-c2cccc(Cl)c2)cc1,2,-21%,-3,?
CCN1C(=O)/C(=C2/C=Cc3cc(C)ccc3N2CC)N(C)C1=S,-9,?,-2,8.3µM*
CC(Cc1cccnc1)NC(=O)c1cc(COc2c(F)cccc2F)on1 (stereo not given),16,14%,0,-19%
CCCCNC(=O)c1onc(CCl)c1C(=O)OC,9,-3%,-2,?
COc1ccc(CCNC(=O)COC(=O)COc2ccc(C#N)cc2)cc1,-3,1%,-2,6%
COc1cccc2cc(C(=O)N3C(C)CCCC3C)c(=O)oc12 (stereo not given),6,?,-2,-13%
CC(OC(=O)Cn1[nH]c(=O)c2ccccc2c1=O)C(=O)Nc1ccc(Cl)cn1 (stereo not given),·,27%,·,42%
Cc1cc(C(=O)Nc2ccc3c(c2)OCCO3)co1,76*,205%,57*,20%
Cc1ccc(C)c(C(=O)CN2C(=O)NC3(CCCCCC3)C2=O)c1,·,?,·,0%
CC(=O)N(c1ccc(Cl)cc1)c1nc(C)cc(C)c1C#N,-4,-3%,1,7.4µM*
COc1ccc(CNC(=O)C2CSCCS2)cc1 (stereo not given),31,36%,24*,22%
SMILES,Shiga toxin inh,Pf growth 48h,Cycloheximide cs,Pf growth 96h
Cc1nnc(SCC(=O)c2ccc(Br)cc2)s1,41,2%,19*,10%
CNc1ncc(C(=O)c2ccc(Cl)cc2)s1,69*,171%,35*,183%
NC(=O)N/N=C/c1ccc([N+](=O)[O-])o1,·,12µM*,·,5.4µM*
CC(=O)Nc1ccc(N(C(=O)c2ccco2)C(C(=O)NC2CCCC2)c2ccc(N(C)C)cc2)cc1 (stereo not given),-3,?,-4,9%
Cc1ccc(-n2nc(C)c3c(C)cc(=O)[nH]c32)cc1,32,63%,21*,·
CC(C)Sc1nc(SCC(=O)NCc2ccco2)c2c3c(sc2n1)COC(C)(C)C3,183*,?,93*,2.6µM*
CCOC(=O)/C(=N/O)C1=NC(C)(C)Cc2cc(C)c(C)cc21,-6,7%,-2,-11%
